Here are results for nine compounds from PubChem BioAssay AID624298 (National Center for Advancing Translational Sciences (NCATS), 2012).

Records with an inconclusive call do not appear. A number with no mark means an inactive call. Calls of active or inactive are those of the source. Calls follow the shape of the dose curve; as a rule, active = well fitted activation curve with a large enough effect; inconclusive = small, poorly fitted or top-dose-only effect; inactive = no such curve, though single readings can be large or run the other way.
Potency is read from the fitted curve at half-maximal effect.

A short description of one test: Activators of T cell receptors: Hit Validation. As to activation: 0% is about no effect. Particulars: primary human leukocytes, cytokine release by HTRF, 48 h. From the text: Normally activation of naive T cells requires two signals. 1. A signal through the T cell receptor (TCR) which provides antigen specificity to the response. 2. Signals through co-stimulatory molecules, which are necessary for proliferation, survival and cytokine production. In the absence of co-stimulatory signals T cells are not effectively activated, and may even be rendered anergic or unresponsive to subsequent signaling. This lack of costimulation has been shown in multiple model systems to be a major factor in the limited strength and effectiveness of anti-tumor T cell responses. The goal of this project is to identify small molecule compounds that will stimulate T cell activation in the presence of TCR signaling but in the absence of co-stimulatory signals, thereby allowing activation of naive T cells in the absence of co-stimulation. Identification of such compounds would have clear experimental and clinical applications in instances where desirable antigen-specific immune responses are not generated due to a lack of co-stimulation, for example in the generation of anti-tumor responses.
In collaboration between the National Cancer Institute and NIH Chemical Genomics Center, a high-throughput amenable screen was developed to discover small molecules that co-stimulate and activate human T cell receptors. The screen will be carried out using a novel homogeneous time resolved fluorescence energy transfer (HTRF) assay to measure production of the cytokine IL-2 by activated T cells and will be tested against the NIH Molecular Libraries Small Molecule Repository (MLSMR). This is the same assay tested against the hits identified in the primary screen.
NIH Chemical Genomics Center [NCGC]
NIH Molecular Libraries Probe Centers Network [MLPCN]
Assay Submitter (PI): Richard Hodes, National Cancer Institute, NIH
Primary human leukocytes are incubated with a-CD3 beads and compounds for 48 hr. The amount of secreted IL-2 is then assayed with a HTRF IL-2 kit. The presence of IL-2 cytokine captures the detection reagents and brings the a-IL-2-K and a-IL-2-d2 into close proximity. Upon excitation with 320nm light, the europium cryptate is capable of transferring energy to acceptor molecules within close proximity, resulting in acceptor molecule emission at 665nm.
Turning to `C=C(C)[C@@]12OC3(c4ccccc4)O[C@@H]1C1[C@@H]4O[C@]4(CO)[C@@H](O)[C@]4(O)C(=O)C(C)=C[C@H]4[C@@]1(O3)[C@H](C)[C@H]2OC(=O)/C=C/C=C/c1ccccc1` (stereo not given in full), the Potency was 0.002 µM (active).

In the case of `CN(C)c1ccc(/C=C/c2cc[n+](C)c3ccccc23)cc1`, the Potency is 7.91 µM (active).

The test is the same for the next values; noted with them: primary human leukocytes, cytokine release by HTRF, 48 h; TCR-stimulated with anti-CD3 beads.
Take `CN(C)c1ccc(/C=C/c2cc[n+](C)c3ccccc23)cc1`: the Potency is 6.28 µM (active).

Staying with this test, now noted: primary human leukocytes, cytokine release by HTRF, 48 h; at 46.1 µM (top of the series).
On to `CCC(C)n1c(O)c(C=NC(C)c2ccccc2)c(=O)[nH]c1=S` (stereo not given), for which the activation was 6.34%.

`COc1ccc(/C=C/C(=O)c2c(O)n(CCC3=CCCCC3)c(=O)[nH]c2=O)cc1`: the activation was 2.49%.

Turning to `COc1ccc(N/N=C/c2c(O)n(-c3ccc(C)c(C)c3)c(=O)[nH]c2=O)cc1`, the activation is 11.6%.

As to `C#C[C@]1(O)CC[C@H]2[C@@H]3CCC4=CC(=O)CC[C@]4(C)[C@H]3CC[C@@]21C`, the activation was -6.05%.

The test is the same for the next values; noted with them: primary human leukocytes, cytokine release by HTRF, 48 h; at 46.1 µM (top of the series); TCR-stimulated with anti-CD3 beads.
With `CC(C)[C@]12CC(=O)[C@H](C)[C@H]1C2`, the activation is -2.87%.

`Cc1ccc(OC(F)F)c(N2C(=O)C3C4CCC(O4)C3C2=O)c1` (stereo not given): the activation is -0.91%.

For `Nc1cc(Cl)cc(Cl)c1`, the activation is -3.76%.
